Measured values: the supplement of paper PMC10849652
The full data set covers some 7,900 targets. This sample favours those with a hit. About 0.6% of all pairs of compound and target were hits.

compound: Cc1ncc(-c2ccnc(Nc3ccc(S(C)(=O)=O)cc3)n2)n1C(C)C; assay: log2 fold change, soluble protein after heating vs DMSO (PISA); higher = thermal stabilisation; K562 cells, 10 uM, 30 min; active = over 0.2 and 3.5 SD of the protein, either way, in both replicates (recomputed)
Procedure, shortened: (§1)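 Thermal stability values are relative to control samples and come from duplicates. They are expressed as log2 fold changes. For measurement, K562 cells (2×10^6 cells/mL) received 10 μM compound for 30 min, and aliquots were heated for 3 min over 48°C-58°C, pooled, and extracted at 4°C in PBS with 0.5% NP-40. Soluble protein, the supernatant after 21,000xg for 90 min, was quantified by TMTpro 16plex LC-MS/MS with equalised channel sums.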

Chain of UniProt Q8IWA5 (Q8IWA5 whole entry, looked up): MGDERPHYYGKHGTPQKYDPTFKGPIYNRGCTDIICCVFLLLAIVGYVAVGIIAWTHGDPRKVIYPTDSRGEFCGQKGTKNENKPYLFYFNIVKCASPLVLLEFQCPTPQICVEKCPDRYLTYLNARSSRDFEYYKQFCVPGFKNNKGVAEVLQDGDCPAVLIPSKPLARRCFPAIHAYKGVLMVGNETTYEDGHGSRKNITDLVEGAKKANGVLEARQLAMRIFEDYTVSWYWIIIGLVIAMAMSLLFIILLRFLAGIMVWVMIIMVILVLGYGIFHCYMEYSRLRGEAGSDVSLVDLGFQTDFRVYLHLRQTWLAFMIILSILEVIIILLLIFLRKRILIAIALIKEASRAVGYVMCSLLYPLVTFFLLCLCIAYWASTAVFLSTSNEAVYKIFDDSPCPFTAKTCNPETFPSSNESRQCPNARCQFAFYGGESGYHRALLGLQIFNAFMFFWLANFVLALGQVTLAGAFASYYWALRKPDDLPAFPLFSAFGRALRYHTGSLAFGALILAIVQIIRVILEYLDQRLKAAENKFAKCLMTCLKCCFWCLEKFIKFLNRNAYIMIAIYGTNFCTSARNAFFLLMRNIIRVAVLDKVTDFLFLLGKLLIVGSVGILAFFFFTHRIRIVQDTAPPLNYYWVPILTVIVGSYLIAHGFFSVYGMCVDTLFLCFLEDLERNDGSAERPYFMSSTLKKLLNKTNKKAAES
Chain of UniProt P12931 (P12931 whole entry, looked up): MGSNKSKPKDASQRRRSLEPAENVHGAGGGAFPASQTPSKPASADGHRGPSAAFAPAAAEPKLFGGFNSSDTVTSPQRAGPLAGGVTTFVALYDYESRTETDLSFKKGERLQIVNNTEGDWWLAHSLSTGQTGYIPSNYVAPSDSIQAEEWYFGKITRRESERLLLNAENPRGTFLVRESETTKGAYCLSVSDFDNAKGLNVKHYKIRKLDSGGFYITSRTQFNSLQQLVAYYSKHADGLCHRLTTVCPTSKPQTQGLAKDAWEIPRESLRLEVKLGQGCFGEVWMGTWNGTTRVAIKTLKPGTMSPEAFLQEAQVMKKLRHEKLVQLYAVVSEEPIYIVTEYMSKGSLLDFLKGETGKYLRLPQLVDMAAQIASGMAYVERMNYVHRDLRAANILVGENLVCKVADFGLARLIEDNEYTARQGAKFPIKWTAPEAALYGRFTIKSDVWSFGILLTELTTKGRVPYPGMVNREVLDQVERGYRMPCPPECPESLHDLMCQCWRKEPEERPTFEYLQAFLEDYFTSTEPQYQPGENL
Chain of UniProt O60271 (O60271 whole entry, looked up): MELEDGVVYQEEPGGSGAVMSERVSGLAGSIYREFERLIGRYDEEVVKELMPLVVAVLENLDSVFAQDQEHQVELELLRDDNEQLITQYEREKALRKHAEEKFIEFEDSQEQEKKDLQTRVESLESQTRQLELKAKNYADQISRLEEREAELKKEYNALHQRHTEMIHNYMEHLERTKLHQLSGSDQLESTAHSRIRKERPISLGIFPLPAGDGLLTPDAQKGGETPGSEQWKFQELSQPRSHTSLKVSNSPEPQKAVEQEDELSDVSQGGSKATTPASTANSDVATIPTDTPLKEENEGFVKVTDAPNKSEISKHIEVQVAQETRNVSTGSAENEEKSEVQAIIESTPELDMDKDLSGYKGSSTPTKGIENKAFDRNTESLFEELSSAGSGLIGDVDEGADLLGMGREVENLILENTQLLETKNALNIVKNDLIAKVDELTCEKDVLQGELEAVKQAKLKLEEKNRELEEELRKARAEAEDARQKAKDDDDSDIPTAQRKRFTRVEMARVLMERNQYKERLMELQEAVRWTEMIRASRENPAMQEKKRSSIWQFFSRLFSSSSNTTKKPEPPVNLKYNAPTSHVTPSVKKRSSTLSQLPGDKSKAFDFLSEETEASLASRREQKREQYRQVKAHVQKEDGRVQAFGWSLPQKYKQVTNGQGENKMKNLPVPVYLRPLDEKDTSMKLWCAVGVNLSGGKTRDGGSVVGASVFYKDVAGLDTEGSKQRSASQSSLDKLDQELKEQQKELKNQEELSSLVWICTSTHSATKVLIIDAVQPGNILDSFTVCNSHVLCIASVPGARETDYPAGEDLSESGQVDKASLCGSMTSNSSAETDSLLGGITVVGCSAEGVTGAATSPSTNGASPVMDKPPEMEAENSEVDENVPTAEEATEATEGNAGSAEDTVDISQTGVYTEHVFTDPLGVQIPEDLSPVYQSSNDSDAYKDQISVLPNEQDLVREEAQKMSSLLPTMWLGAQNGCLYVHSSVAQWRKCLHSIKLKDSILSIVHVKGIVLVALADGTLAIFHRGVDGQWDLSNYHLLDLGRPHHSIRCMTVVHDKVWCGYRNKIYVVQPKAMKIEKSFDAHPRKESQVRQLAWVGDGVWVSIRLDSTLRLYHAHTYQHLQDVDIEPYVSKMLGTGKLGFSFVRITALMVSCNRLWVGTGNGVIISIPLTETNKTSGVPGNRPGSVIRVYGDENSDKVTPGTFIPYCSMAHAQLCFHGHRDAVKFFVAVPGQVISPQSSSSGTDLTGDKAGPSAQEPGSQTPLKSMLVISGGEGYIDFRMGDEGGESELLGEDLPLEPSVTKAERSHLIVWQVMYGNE
Chain of UniProt Q5JUR7 (Q5JUR7 whole entry, looked up): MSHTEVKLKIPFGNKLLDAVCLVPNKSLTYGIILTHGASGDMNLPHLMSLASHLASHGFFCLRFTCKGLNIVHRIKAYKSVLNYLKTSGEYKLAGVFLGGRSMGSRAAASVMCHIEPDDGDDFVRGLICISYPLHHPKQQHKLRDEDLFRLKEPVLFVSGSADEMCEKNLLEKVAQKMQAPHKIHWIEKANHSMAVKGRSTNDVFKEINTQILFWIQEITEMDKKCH
Chain of UniProt Q8N1S5 (Q8N1S5 whole entry, looked up): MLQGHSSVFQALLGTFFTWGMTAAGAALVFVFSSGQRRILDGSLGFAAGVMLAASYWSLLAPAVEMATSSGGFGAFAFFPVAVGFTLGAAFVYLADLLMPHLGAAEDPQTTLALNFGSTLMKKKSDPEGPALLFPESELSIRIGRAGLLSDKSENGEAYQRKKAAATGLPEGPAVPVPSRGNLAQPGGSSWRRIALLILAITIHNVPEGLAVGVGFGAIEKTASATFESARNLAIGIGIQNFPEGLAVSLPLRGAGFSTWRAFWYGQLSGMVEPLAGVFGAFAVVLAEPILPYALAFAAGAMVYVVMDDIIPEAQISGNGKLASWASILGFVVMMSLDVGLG
Chain of UniProt P36897 (P36897 whole entry, looked up): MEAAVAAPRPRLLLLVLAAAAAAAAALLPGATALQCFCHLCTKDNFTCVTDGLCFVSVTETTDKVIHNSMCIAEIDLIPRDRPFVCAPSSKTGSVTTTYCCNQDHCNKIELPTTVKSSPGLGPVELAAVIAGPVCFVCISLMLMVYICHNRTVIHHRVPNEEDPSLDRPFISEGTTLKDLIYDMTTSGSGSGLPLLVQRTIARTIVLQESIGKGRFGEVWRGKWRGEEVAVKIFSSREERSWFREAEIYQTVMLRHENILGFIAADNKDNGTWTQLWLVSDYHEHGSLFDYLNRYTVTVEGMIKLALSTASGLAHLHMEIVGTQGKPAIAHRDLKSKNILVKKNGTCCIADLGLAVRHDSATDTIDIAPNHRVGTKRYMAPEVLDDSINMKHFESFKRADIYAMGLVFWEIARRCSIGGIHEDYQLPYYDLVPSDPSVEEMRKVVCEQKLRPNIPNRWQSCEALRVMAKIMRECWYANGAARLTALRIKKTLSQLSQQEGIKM
Chain of UniProt Q8IY18 (Q8IY18 whole entry, looked up): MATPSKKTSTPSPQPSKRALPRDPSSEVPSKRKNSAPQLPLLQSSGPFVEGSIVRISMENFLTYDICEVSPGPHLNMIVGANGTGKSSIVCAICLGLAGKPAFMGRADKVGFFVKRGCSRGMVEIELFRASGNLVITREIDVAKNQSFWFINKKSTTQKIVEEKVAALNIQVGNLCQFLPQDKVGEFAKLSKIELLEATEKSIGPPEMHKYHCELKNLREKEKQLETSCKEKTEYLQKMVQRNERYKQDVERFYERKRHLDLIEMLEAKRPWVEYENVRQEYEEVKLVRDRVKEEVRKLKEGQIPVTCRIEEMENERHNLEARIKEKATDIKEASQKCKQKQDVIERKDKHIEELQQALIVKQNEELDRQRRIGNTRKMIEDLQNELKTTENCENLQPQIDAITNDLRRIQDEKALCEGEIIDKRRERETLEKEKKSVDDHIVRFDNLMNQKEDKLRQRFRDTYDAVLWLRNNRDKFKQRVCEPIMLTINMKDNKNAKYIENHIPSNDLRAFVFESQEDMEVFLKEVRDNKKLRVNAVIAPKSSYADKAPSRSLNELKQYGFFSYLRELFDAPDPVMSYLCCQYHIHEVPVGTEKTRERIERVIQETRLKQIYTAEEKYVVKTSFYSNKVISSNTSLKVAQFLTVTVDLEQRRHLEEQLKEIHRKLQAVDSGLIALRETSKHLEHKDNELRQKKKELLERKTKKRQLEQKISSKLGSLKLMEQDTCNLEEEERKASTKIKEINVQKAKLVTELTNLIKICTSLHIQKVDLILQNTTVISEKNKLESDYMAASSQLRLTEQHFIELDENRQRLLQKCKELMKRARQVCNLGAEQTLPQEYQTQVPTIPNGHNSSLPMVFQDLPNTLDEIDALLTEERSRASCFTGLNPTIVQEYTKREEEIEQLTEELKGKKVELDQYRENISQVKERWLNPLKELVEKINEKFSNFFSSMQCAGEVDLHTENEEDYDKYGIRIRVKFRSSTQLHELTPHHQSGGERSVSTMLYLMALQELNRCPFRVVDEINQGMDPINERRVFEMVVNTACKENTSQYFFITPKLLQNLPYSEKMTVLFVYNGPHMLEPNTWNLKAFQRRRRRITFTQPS
Chain of UniProt Q96DW6 (Q96DW6 whole entry, looked up): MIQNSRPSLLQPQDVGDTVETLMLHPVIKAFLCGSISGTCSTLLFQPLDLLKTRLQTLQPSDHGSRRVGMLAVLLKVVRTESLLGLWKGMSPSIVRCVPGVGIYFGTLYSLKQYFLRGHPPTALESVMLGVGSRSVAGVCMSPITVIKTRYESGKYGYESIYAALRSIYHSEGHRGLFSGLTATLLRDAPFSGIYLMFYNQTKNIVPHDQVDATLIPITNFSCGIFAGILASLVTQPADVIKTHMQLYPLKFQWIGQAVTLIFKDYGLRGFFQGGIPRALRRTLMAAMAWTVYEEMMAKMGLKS

log2 fold change, inactive:
SYNE2 isoform 2 (UniProt Q8WXH0) -0.069, SPAG9 (UniProt O60271) 0.015, SRFBP1 (UniProt Q8NEF9) -0.066, SMC5 (UniProt Q8IY18) 0.082, SLC38A7 (UniProt Q9NVC3) -0.053, SLC30A10 (UniProt Q6XR72) 0.043, TK1 (UniProt K7ERV3) -0.076, SMCHD1 (UniProt A6NHR9) -0.044, SLC44A2 isoform 2 (UniProt Q8IWA5) 0.068, SYNE1 (UniProt Q8NF91) -0.074, TENT5C (UniProt Q5VWP2) 0.005, SRCAP (UniProt Q6ZRS2) -0.007, TBC1D20 isoform 3 (UniProt Q96BZ9) 0.033, STK11IP (UniProt Q8N1F8) 0.051, SMAD2 (UniProt Q15796) -0.14, STXBP2 isoform 3 (UniProt Q15833) -0.014, SPIRE1 (UniProt Q08AE8) -0.046, TGFBR1 isoform 2 (UniProt P36897) 0.007, STK38L (UniProt Q9Y2H1) -0.03, STARD3 (UniProt Q14849) 0.068, SRC isoform 2 (UniProt P12931) -0.136, SRSF6 (UniProt Q13247) 0.095, TEX30 (UniProt Q5JUR7) -0.016, TFAM (UniProt Q00059) 0.003, SLC39A11 (UniProt Q8N1S5) 0.248, TM9SF4 (UniProt Q92544) 0.037, SLC25A38 (UniProt Q96DW6) -0.114, SSBP4 (UniProt Q9BWG4) 0.053, TAOK3 (UniProt Q9H2K8) -0.048, SRI (UniProt P30626) -0.036, SNX15 (UniProt Q9NRS6) 0.002, SRXN1 (UniProt Q9BYN0) 0.093, STX7 (UniProt O15400) -0.017, TATDN2 (UniProt Q93075) -0.043, TACC2 (UniProt O95359) 0.008, SOAT1 (UniProt P35610) -0.021, SP1 (UniProt P08047) -0.02

compound: Cn1cc(-c2ccc3c(c2)CCN3C(=O)Cc2cccc(C(F)(F)F)c2)c2c(N)ncnc21; assay: as above
Procedure, shortened: as §1

log2 fold change, inactive:
SYNE2 isoform 2 (UniProt Q8WXH0) 0.153, SPAG9 (UniProt O60271) -0.018, SRFBP1 (UniProt Q8NEF9) -0.163, SMC5 (UniProt Q8IY18) 0.006, SLC38A7 (UniProt Q9NVC3) -0.005, SLC30A10 (UniProt Q6XR72) 0.078, TK1 (UniProt K7ERV3) 0.176, SMCHD1 (UniProt A6NHR9) -0.061, SLC44A2 isoform 2 (UniProt Q8IWA5) 0.084, SYNE1 (UniProt Q8NF91) 0.079, TENT5C (UniProt Q5VWP2) -0.286, SRCAP (UniProt Q6ZRS2) -0.061, TBC1D20 isoform 3 (UniProt Q96BZ9) 0.121, STK11IP (UniProt Q8N1F8) -0.068, SMAD2 (UniProt Q15796) 0.023, STXBP2 isoform 3 (UniProt Q15833) 0.073, SPIRE1 (UniProt Q08AE8) -0.155, TGFBR1 isoform 2 (UniProt P36897) -0.046, STK38L (UniProt Q9Y2H1) -0.122, STARD3 (UniProt Q14849) 0.119, SRC isoform 2 (UniProt P12931) 0.008, SRSF6 (UniProt Q13247) -0.251, TEX30 (UniProt Q5JUR7) 0.084, TFAM (UniProt Q00059) -0.048, SLC39A11 (UniProt Q8N1S5) 0.128, TM9SF4 (UniProt Q92544) -0.021, SLC25A38 (UniProt Q96DW6) 0.022, TAOK3 (UniProt Q9H2K8) 0.025, SRI (UniProt P30626) 0.113, SNX15 (UniProt Q9NRS6) -0.046, SRXN1 (UniProt Q9BYN0) 0.134, STX7 (UniProt O15400) -0.007, SMARCA4 (UniProt P51532) -0.036, TATDN2 (UniProt Q93075) -0.059, TACC2 (UniProt O95359) -0.001, SOAT1 (UniProt P35610) 0.031, SP1 (UniProt P08047) -0.018
